These results are taken from PubChem BioAssay (NCATS).

The nature of experiment [1]: Viability qHTS for spleen associated tyrosine kinase inhibitor (SYKi) naive MV4-11 cells (AID 1963823). Further: nearly all actives have a fitted effect of over 40% in size. The essentials: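 Read-out: CellTiter-Glo luminescence. Exposure: 72 hr, 37 C, 5% CO2, 95% humidity. Cells: MV4-11 without SYK inhibitor history, 500/well, qHTS format.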
A general note: In qHTS, concentration-response curves come from the screen itself.

Experiment [2] in a line: Viability qHTS for spleen associated tyrosine kinase inhibitor (SYKi) drug resistant MV4-11 cells (AID 1963824). Further: nearly all actives have a fitted effect of over 35% in size. The method in brief:
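SYK-inhibitor-resistant MV4-11 AML cells were seeded at 500 per well onto compound and cultured 72 hours (37 °C, 5% CO2). CellTiter-Glo was then added, and after 10 min at room temperature, luminescence gave viability.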

Results filed as inconclusive are left out. Values without a mark were called inactive. Active and inactive are the calls of the source. The call rests on the fitted dose curve; in most records, active means well fitted cell-killing curve with a large enough effect; inconclusive means small, poorly fitted or top-dose-only effect, or effect the other way; inactive means no such curve, though single readings can be large or run the other way.
Potency means the concentration at half of the fitted maximal effect.

As for `CN(c1ccccc1CNc1nc(Nc2ccc3c(c2)CC(=O)N3)ncc1C(F)(F)F)S(C)(=O)=O`, the Potency in experiment [1] is 0.291 µM (active); in experiment [2], 0.326 µM (active).
As to `CC12CC(c3ccoc3)OC(=O)C1CCC1(C)C2CCC(O)C1(C)O` (stereo not drawn), the Potency entry in experiment [1] and in experiment [2] was “inactive” throughout.
For `C[C@@H]1O[C@@H](O[C@@H]2[C@@H](O)[C@H](O[C@@H]3[C@@H](O)[C@@H](O)[C@H](O[C@H]4[C@H](OC(=O)[C@]56CCC(C)(C)C[C@H]5C5=CCC7[C@@]8(C)C[C@H](O)[C@H](O[C@@H]9O[C@H](C(=O)O)[C@@H](O)[C@H](O)[C@H]9O)[C@@](C)(CO)C8[C@H](O)C[C@@]7(C)[C@]5(C)C[C@H]6O)O[C@@H](CO)[C@@H]4O)O[C@H]3C)OC[C@H]2O)[C@H](O)[C@H](O)[C@H]1O` (stereo partly drawn), in experiment [1], the viability (% of control) is 90.8% [at 9.25 µM]. The viability, % of control in experiment [2] was 95.2% [at 9.25 µM].
As to `C=C1C(=O)O[C@@H]2/C=C(\CO)CC/C=C(/C=O)C[C@H](O)[C@@H]12`, the Potency was 4.11 µM (active) in experiment [1] and 3.26 µM (active) in experiment [2].
The corresponding values for `CC(C)=CCC[C@](C)(O[C@@H]1O[C@H](CO[C@@H]2OC[C@H](O)[C@H](O)[C@H]2O)[C@@H](O)[C@H](O)[C@H]1O)[C@H]1CC[C@]2(C)[C@@H]1[C@H](O)C[C@@H]1[C@@]3(C)CC[C@H](O[C@@H]4O[C@H](CO)[C@@H](O)[C@H](O)[C@H]4O[C@@H]4O[C@H](CO)[C@@H](O)[C@H](O)[C@H]4O)C(C)(C)[C@@H]3CC[C@]12C` are “inactive” and “inactive”.
For the molecule `C/C1=C\CC(C)(C)/C=C/C/C(C(=O)O)=C/CC1`, the Potency in experiment [1] and in experiment [2] was 23.1 µM (active) each time.
Take `CC(=O)O[C@@H]1C[C@H](O)[C@@]23CO[C@H](O)[C@]1(C)C2C[C@@H](O)[C@]1(C)C3C(=O)[C@H](OC(C)=O)[C@@]2(C)[C@H](c3ccoc3)C[C@H]3O[C@]321` (stereo partly drawn): the Potency is 0.0385 µM (active) in experiment [1] and 0.0343 µM (active) in experiment [2].
As to `CC1OC2OC(=O)C3(C)CC4=C(CO)C5=C(CC(=O)C4(C)C(C1=O)C23)C(C)(C)OC(=O)C5` (stereo not drawn), the Potency result in experiment [1] and in experiment [2] was “inactive” throughout.
As for `CC1(C)CC[C@]2(C(=O)O)CC[C@]3(C)C(=CCC4[C@@]5(C)C[C@@H](O)[C@H](O)[C@@](C)(CO)C5CC[C@]43C)C2C1` (stereo partly drawn), the Potency result in experiment [1] is “inactive”. In addition, the Potency in experiment [2] was 7.96 µM (active).
For the molecule `CCCCCCc1cccc(NC(=O)[C@H](N)CCP(=O)(O)O)c1`, in experiment [1], the viability (% of control) was 90.5% [at 9.25 µM]. For the same molecule, the viability, % of control in experiment [2] is 99.2% [at 9.25 µM].
For `C=C(CCO[C@@H]1O[C@H](CO)[C@@H](O)[C@H](O)[C@H]1O)C(=O)O`, the Potency entry in experiment [1] and in experiment [2] was “inactive” each time.
Regarding `C=CC(=O)N1CCCN(c2cc(NCCC(=O)O)nc(-c3ccccn3)n2)CC1`, the Potency result in experiment [1] and in experiment [2] was “inactive” throughout.
For `CN(C)S(=O)(=O)c1ccc2c(c1)/C(=C/c1cc3c([nH]1)CCCC3)C(=O)N2`, the Potency in experiment [1] is 0.82 µM (active); in experiment [2] it was 1.64 µM (active).
As to `C[C@]12CC[C@@H]3c4ccc(O)cc4CC[C@H]3[C@@H]1C[C@@H](O[C@@H]1O[C@H](C(=O)O)[C@@H](O)[C@H](O)[C@H]1O)[C@@H]2O`, the Potency entry in experiment [1] and in experiment [2] was “inactive” in each case.
Regarding `CC1=CC[C@]2(C(=O)O[C@@H]3O[C@H](CO[C@@H]4O[C@H](CO)[C@@H](O[C@@H]5O[C@@H](C)[C@H](O)[C@@H](O)[C@H]5O)[C@H](O)[C@H]4O)[C@@H](O)[C@H](O)[C@H]3O)CC[C@]3(C)C(CCC4[C@@]5(C)C[C@@H](O)[C@H](O)[C@@](C)(CO)C5CC[C@]43C)C2C1C` (stereo partly drawn), in experiment [1], the viability (% of control) was 78.2% [at 9.25 µM]. The viability, % of control in experiment [2] was 86.5% [at 9.25 µM].
For the molecule `C=C1C(=O)OC2C1CCC1(C)C(O)CCC(=C)C21` (stereo not drawn), the results for the Potency in experiment [1] and in experiment [2] were 9.2 µM (active) and 4.61 µM (active), respectively.
Turning to `Cc1ccc(C2(C(=O)N3CCC(n4nc(-c5ccccc5)oc4=O)CC3)CC2)cc1`, the Potency entry in experiment [1] and in experiment [2] was “inactive” throughout.
As for `O=C(C[C@@H]1C(C(=O)O)=CO[C@@H](O[C@@H]2O[C@H](CO)[C@@H](O)[C@H](O)[C@H]2O)/C1=C\CO)OCCc1ccc(O)cc1`, the Potency result in experiment [1] and in experiment [2] was “inactive” throughout.
As to `CC1OC(OC2C(OC3C(O[C@H]4CC[C@@]5(C)C(CC[C@]6(C)C5C(=O)C=C5C7CC(C)(C)CC(O)[C@]7(C)CC[C@]56C)C4(C)C)OC(C(=O)O)C(O)C3O)OCC(O)C2O)C(O)C(O)C1O` (stereo partly drawn), the viability (% of control) in experiment [1] was 54.7% [at 9.25 µM]. For the same molecule, in experiment [2], the viability, % of control was 71.2% [at 9.25 µM].
Consider `C=CC(=O)N1CCN(C(=O)CNc2cc(-c3ccccc3Cl)c(Cl)cc2OC)CC1`, for which the results for the Potency in experiment [1] and in experiment [2] were 10.3 µM (active) and 11.6 µM (active), respectively.
On to `Cc1cn(C2C[C@H](O)[C@@H](CO)O2)c(=O)[nH]c1=O` (stereo partly drawn), for which the Potency entry in experiment [1] and in experiment [2] was “inactive” throughout.
As to `CC(C)=CCC[C@](C)(O[C@@H]1O[C@H](CO[C@@H]2O[C@H](CO)[C@@H](O)[C@H](O)[C@H]2O)[C@@H](O)[C@H](O)[C@H]1O)C1CC[C@]2(C)[C@@H]1[C@H](O)CC1[C@@]3(C)CC[C@H](O[C@@H]4O[C@H](CO)[C@@H](O)[C@H](O)[C@H]4O[C@@H]4O[C@H](CO)[C@@H](O)[C@H](O)[C@H]4O)C(C)(C)[C@@H]3CC[C@]12C` (stereo partly drawn), the viability (% of control) in experiment [1] is 64.5% [at 9.25 µM]. Further, the viability, % of control in experiment [2] was 69.6% [at 9.25 µM].
Take `CC[C@@H](N)CNc1ccnc(-c2cc(-c3cnn(C)c3)ccc2O)n1`: the Potency is 0.92 µM (active) in experiment [1] and 1.64 µM (active) in experiment [2].
Regarding `CC1(C(=O)O)CC[C@]2(C(=O)OC3OC(CO)C(O)C(O)C3O)CC[C@]3(C)C(=CCC4[C@@]5(C)CC[C@H](OC6OCC(O)C(O)C6OC6OC(CO)C(O)C(O)C6O)C(C)(C)C5CC[C@]43C)C2C1` (stereo partly drawn), the viability (% of control) in experiment [1] is 68.3% [at 9.25 µM]. Also, the viability, % of control in experiment [2] was 78.9% [at 9.25 µM].
